Measurements reported in PubChem BioAssay (NCATS).
Records with an inconclusive call do not appear. Entries that show only a call come without a potency. The source made the active and inactive calls. Unless noted, calls come from the whole dose curve; as a rule, active = well fitted curve in the direction sought with a large enough effect; inconclusive = small, poorly fitted or top-dose-only effect, or another doubt; inactive = no such curve, though single readings can be large; an effect the other way counts as inactive or inconclusive.

How the values were obtained:
[1] = qHTS profiling of the MIPE4 collection as inhibitors of Plasmodium falciparum (3D7) proliferation (AID 743344; call rule not given here); conditions: P. falciparum 3D7 in erythrocytes, SYBR Green DNA fluorescence, 72 h; at 28.5 µM unless noted
Summary of the method: (§1)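 Erythrocytes infected with P. falciparum (0.3% parasitemia, 2.5% hematocrit) incubated with compounds 72 h at 37 C, 5% CO2. Lysis with saponin/Triton buffer containing SYBR Green I, overnight at room temperature in the dark; DNA fluorescence (485/535 nm) normalised to 0.29 uM artemisinin and DMSO.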

[2] = qHTS profiling of the MIPE4 collection as inhibitors of Plasmodium falciparum (DD2) proliferation (Rep 2) (AID 743346; call rule not given here); conditions: P. falciparum Dd2 in erythrocytes, SYBR Green DNA, 72 h; at 28.5 µM unless noted
Summary of the method: as §1

[3] = qHTS for Inhibitors of the Functional Ribonucleoprotein Complex (vRNP) of Lassa (LASV) Arenavirus: Viability assay - alamar blue signal for LASV Primary Screen (AID 1347083; calls by dose curve; tested in HEK293 reporter line; note: potency is the fitted concentration of half-maximal effect; nearly all actives have a fitted effect of over 80% in size)
[4] = qHTS for Inhibitors of the Functional Ribonucleoprotein Complex (vRNP) of Lymphocytic Choriomeningitis Arenaviruses (LCMV): Viability assay - alamar blue signal for LCMV Primary Screen (AID 1347085; calls by dose curve; tested in HEK293 reporter line; note: potency is the fitted concentration of half-maximal effect; nearly all actives have a fitted effect of over 80% in size)
[5] = biological target: Nucleoprotein (Lymphocytic choriomeningitis virus (strain Armstrong)) (UniProt P09992); assay: qHTS for Inhibitors of the Functional Ribonucleoprotein Complex (vRNP) of Lymphocytic Choriomeningitis Arenaviruses (LCMV): LCMV Primary Screen - GLuc reporter signal (AID 1347086; calls by dose curve; note: potency is the fitted concentration of half-maximal effect; nearly all actives have a fitted effect of over 70% in size)
[6] = Cytotoxicity counterscreen for inhibitors of SARS-CoV-2 cell entry (AID 1645845; calls by dose curve; note: nearly all actives have a fitted effect of over 50% in size)
Summary of the method: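 Expi293F/hACE2 cells seeded overnight; cpd pin-transferred in DMSO, 1 h preincubation, + media, 48 h 37 C 5% CO2; ATPLite 1step luminescence; normalized to cells and no cells.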

[7] = system: CRL-7250; assay: qHTS assay to identify novel small-molecules to repurpose for Merkel cell carcinoma treatment (AID 1296009); conditions: MCC and control cell lines, CellTiter-Glo viability, 72 h; series mostly up to 92 µM; note: nearly all actives have a fitted effect of over 60% in size
Summary of the method: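 qHTS format: cells treated with library compounds in DMSO across 8 (NPC) or 11 (MIPE) concentrations. Readout after 72 hr at 37 degree celsius was CellTiter-Glo luminescence.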

[8] = qHTS for inhibitors of Rabies Virus screened against the NCATS CANVASS Library (AID 1347402; calls by dose curve)
[9] = VSVG counterscreen qHTS to identify inhibitors of SARS-CoV-2 cell entry (AID 1645847; calls by dose curve; note: nearly all actives have a fitted effect of over 65% in size; note: potency is the fitted concentration of half-maximal effect)
Summary of the method: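 Entry of VSV-G pseudotyped particles into human ACE2-expressing HEK293 cells was measured by luciferase luminescence 48 h after infection, with compound added 1 h beforehand.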

[10] = Primary qHTS to identify inhibitors of SARS-CoV-2 cell entry (AID 1645846; calls by dose curve; note: nearly all actives have a fitted effect of over 45% in size); conditions: activity change, negative = inhibition: at 57.1 µM (top of the series) unless noted
Summary of the method: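 Using luciferase-reporting pseudoviruses carrying Wuhan-Hu-1 spike, the screen tracks entry into stably ACE2-expressing cells over 48 hr. Activity is expressed relative to spike particles versus particles lacking any fusion protein.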

[11] = system: Zika virus NS2B-NS3 protease (unlinked complex); assay: Primary screen GU Rhodamine qHTS for Zika virus inhibitors: Unlinked NS2B-NS3 protease assay (AID 1347159); note: nearly all actives have a fitted effect of over 60% in size
Summary of the method: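 Noncovalent NS2B hydrophilic domain/NS3 protease complex (25 nM final) in 10 mM Tris-HCl pH 8.0, 0.01% Tween 20, preincubated 15 min with compounds (up to 114 microM), then 1.5 microM Rhodamine110 substrate. Fluorescence change over 15 min fitted to 4-parameter Hill.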

[12] = system: Zika virus NS2B-NS3 protease (linked construct); assay: Primary screen NINDS Rhodamine qHTS for Zika virus inhibitors (AID 1347160); note: nearly all actives have a fitted effect of over 55% in size
Summary of the method: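 Purified NS2B-NS3 protease with the NS2B hydrophilic domain joined by a flexible linker (25 nM) in 10 mM Tris-HCl pH 8.0, 0.01% Tween 20, preincubated 15 min at RT with compound; Rhodamine110 peptide substrate 1.5 µM; fluorescence change over 15 min; 4-parameter Hill fit.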

[13] = biological target: Calcium and integrin-binding protein 1 (Homo sapiens) (UniProt Q99828); assay: Primary qHTS for Identification of Calcium Integrin Binding Protein 1 (CIB1) Competitor (AID 1508620);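 note: GST tagged CIB1 binding a fluorescein labelled alphaIIb integrin peptide tracer; top concentration of the series differs between compounds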
Summary of the method: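 Fluorescence polarization competition: CIB1-GST (1 uM final) preincubated with compound 15 min at room temperature, then FITC-labeled alphaIIb peptide (100 nM final) added for another 15 min. Polarization read at Ex 480/Em 540.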

[14] = biological target: Cytochrome P450 2D6 (Homo sapiens) (UniProt P10635); assay: Cytochrome P450 family 2 subfamily D member 6 (CYP2D6) small molecule antagonists: luciferase biochemical (cell-free) qHTS assay (AID 1645840; active = well fitted curve in the direction sought with a large enough effect in the repeat runs; an effect the other way counts as inactive or inconclusive; note: potency is the fitted concentration of half-maximal effect; nearly all actives have a fitted effect of over 55% in size)
Summary of the method: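 P450-Glo luminescent screen: recombinant CYP2D6 enzyme–proluciferin substrate mix preincubated with compound 10 min at room temperature, then NADPH regeneration added for 1 h at room temperature. Detection reagent added for 20 min; luciferin light read as relative luminescence units.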

[15] = biological target: Cytochrome P450 2C9 (Homo sapiens) (UniProt P11712); assay: Cytochrome P450 family 2 subfamily C member 9 (CYP2C9) small molecule antagonists: luciferase biochemical (cell-free) qHTS assay (AID 1645842; active = well fitted curve in the direction sought with a large enough effect in the repeat runs; an effect the other way counts as inactive or inconclusive; note: potency is the fitted concentration of half-maximal effect; nearly all actives have a fitted effect of over 55% in size)
Summary of the method: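 Luminescence, after 20 min with luciferin detection reagent, reflected CYP2C9 turnover during a 1 h NADPH-driven reaction at 37C. Enzyme-substrate mix contained 0.4% bovine serum albumin and was preincubated with compound 10 min at room temperature.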

[16] = Primary qHTS for inhibitors of nuclear receptor binding SET domain protein 2 (NSD2) in an isogenic RCH-ACV NSD2 p.E1099K mutant (9B) (AID 1645876); note: potency is the fitted concentration of half-maximal effect; nearly all actives have a fitted effect of over 70% in size
[17] = Primary qHTS for inhibitors of nuclear receptor binding SET domain protein 2 (NSD2) in an RCH-ACV wild type WT cells (2C) (AID 1645877); note: potency is the fitted concentration of half-maximal effect; nearly all actives have a fitted effect of over 70% in size
[18] = biological target: Glutathione peroxidase 1 (Homo sapiens) (UniProt P07203); assay: Primary qHTS Assay for Inhibitors of Recombinant Selenoprotein Glutathione Peroxidase 1 (GPX1) (AID 1845191); note: nearly all actives have a fitted effect of over 65% in size
Summary of the method: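 Recombinant GPX1 (10 nM final) was preincubated with compound for 30 min at room temperature, then reacted with 1 mM GSH, 0.5 mM CHP, 0.5 mM NADPH and 100 nM glutathione reductase; NADPH fluorescence (340/450 nm) was read at 0 and 15 min.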

[19] = biological target: Phospholipid hydroperoxide glutathione peroxidase GPX4 (Homo sapiens) (UniProt P36969); assay: Primary qHTS Assay for Inhibitors of Recombinant Selenoprotein Glutathione Peroxidase 4 (GPX4) (AID 1845192); note: nearly all actives have a fitted effect of over 65% in size
Summary of the method: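 GR-coupled readout: 100 nM GR, 1 mM GSH, 0.5 mM NADPH; NADPH fluorescence (ex 340/em 450 nm) read at t=0 and after 15 min RT. GPX4 200 nM, preincubated 30 min with compound; substrate 0.5 mM CHP.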

[20] = biological target: Luciferin 4-monooxygenase (Photinus pyralis) (UniProt P08659); assay: Primary firefly luciferase (FLuc) qHTS assay for identification of artifact compounds. (AID 1845220); conditions: outcome: dose series up to 54.1 µM unless noted; note: nearly all actives have a fitted effect of over 60% in size
Summary of the method: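 In this counter-screen for luciferase artifacts, test compounds met substrate (10 uM each luciferin and ATP) before 10 nM enzyme started the reaction. Light output was measured 5 min later.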

[21] = Primary fluorescence-based thiol-reactive (MSTI) qHTS assay for identification of artifact compounds. (AID 1845221);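 note: thiol-reactive compounds lower the probe fluorescence signal; nearly all actives have a fitted effect of over 65% in size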
Summary of the method: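 Thiol-reactive compounds detected by quenching of 4 uM MSTI fluorescence (525/598 nm) after 1 h room-temperature dark incubation in PBS pH 7.4, 2% DMSO. qHTS titration; percent inhibition Hill-fitted against Acetyl-MSTI/MSTI controls.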

[22] = system: Nanoluciferase (engineered Oplophorus gracilirostris luciferase); assay: Primary Nanoluciferase (NLuc) qHTS assay for identification of artifact compounds. (AID 1845222);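 note: NLuc secreted into diluted conditioned medium of S16 cells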
Summary of the method: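 Using secreted nanoluciferase in S16 culture medium (0.22 um filtered, 1:55 dilution), compounds were preincubated 15 min at RT. Signal was generated with Nano-Glo reagent (1:100) over 5 min.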

[23] = Primary redox qHTS assay for identification of artifact compounds. (AID 1845223)
Summary of the method: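 Amplex Red (25 uM) and HRP (250 mU/mL) in HBSS, with compounds for 15 min, then 250 uM DTT for 30 min, room temperature, dark. Fluorescence 525/598 nm read; normalized to DMSO and 10 uM DA3003; Hill fit.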

[24] = system: HeLa; assay: Primary qHTS to identify gynecologic anti-cancer compounds using libraries of approved drugs and bioactive compounds (AID 1345084); conditions: Gynecologic cancer cell panel viability, ATPlite luminescence, 48 h; series mostly up to 57.5 µM; note: nearly all actives have a fitted effect of over 55% in size
Summary of the method: (§2)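 Five-point cytotoxicity, 48 h drug exposure at 37 C, 5% CO2, on cells seeded 16 h beforehand. ATP content read by ATPlite luminescence.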

[25] = system: Tov-21-G; assay: as above; conditions: Gynecologic cancer cell panel viability, ATPlite luminescence, 48 h; series mostly up to 57.5 µM
Summary of the method: as §2

[26] = Confirmatory qHTS to identify inhibitors of SARS-CoV-2 cell entry (AID 1645844; calls by dose curve; note: nearly all actives have a fitted effect of over 45% in size)
Summary of the method: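 HEK293-ACE2 cells (Expi293F stably expressing human ACE2) were pretreated with compounds for 1 hr at 37C, then infected with MLV-based particles carrying Wuhan-Hu-1 spike (C-terminal 19-aa truncation). Luciferase luminescence read after 48 hr; normalized to spike PP (100%) and bald PP (0%).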

Chain of Nucleoprotein (Lymphocytic choriomeningitis virus (strain Armstrong)) (P09992 whole entry, looked up): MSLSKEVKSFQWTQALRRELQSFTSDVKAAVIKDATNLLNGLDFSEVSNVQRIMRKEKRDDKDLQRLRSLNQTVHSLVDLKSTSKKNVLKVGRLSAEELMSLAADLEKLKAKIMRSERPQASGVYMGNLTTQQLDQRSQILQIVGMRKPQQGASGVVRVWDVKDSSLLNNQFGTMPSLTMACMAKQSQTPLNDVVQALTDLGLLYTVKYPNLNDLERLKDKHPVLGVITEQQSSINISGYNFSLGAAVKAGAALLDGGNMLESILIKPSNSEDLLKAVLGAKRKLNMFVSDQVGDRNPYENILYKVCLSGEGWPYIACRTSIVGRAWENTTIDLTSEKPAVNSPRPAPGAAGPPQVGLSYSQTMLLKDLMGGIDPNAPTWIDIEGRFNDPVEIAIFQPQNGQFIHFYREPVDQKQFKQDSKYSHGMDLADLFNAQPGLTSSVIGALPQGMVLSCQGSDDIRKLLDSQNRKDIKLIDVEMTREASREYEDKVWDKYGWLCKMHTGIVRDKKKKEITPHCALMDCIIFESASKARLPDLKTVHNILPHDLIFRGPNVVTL
Chain of Phospholipid hydroperoxide glutathione peroxidase GPX4 (Homo sapiens) (P36969 whole entry, looked up): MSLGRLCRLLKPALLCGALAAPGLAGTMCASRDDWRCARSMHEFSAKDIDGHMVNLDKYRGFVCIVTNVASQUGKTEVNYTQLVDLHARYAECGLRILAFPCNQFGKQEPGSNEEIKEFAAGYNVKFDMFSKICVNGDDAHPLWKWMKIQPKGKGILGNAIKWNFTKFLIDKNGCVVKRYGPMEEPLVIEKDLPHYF
Chain of Glutathione peroxidase 1 (Homo sapiens) (P07203 whole entry, looked up): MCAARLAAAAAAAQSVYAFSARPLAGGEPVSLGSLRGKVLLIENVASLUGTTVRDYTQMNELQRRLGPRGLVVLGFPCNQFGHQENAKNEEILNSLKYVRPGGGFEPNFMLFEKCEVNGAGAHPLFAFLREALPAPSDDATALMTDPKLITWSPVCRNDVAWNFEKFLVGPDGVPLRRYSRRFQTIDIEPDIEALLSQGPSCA
Chain of Cytochrome P450 2D6 (Homo sapiens) (P10635 whole entry, looked up): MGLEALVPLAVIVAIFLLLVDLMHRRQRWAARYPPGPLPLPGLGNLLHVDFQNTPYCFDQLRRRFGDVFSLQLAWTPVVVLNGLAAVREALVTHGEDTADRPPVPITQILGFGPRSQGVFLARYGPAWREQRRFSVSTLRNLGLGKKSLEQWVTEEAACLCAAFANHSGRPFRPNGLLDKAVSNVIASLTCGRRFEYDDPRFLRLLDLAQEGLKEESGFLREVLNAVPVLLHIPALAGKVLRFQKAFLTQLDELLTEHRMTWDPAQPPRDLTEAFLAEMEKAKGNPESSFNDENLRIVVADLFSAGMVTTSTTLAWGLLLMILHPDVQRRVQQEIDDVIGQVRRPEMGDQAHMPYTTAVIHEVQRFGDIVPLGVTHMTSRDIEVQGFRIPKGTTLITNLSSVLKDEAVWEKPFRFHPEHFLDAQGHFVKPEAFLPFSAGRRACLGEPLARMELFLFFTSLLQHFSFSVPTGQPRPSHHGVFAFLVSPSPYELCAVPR
Chain of Cytochrome P450 2C9 (Homo sapiens) (P11712 whole entry, looked up): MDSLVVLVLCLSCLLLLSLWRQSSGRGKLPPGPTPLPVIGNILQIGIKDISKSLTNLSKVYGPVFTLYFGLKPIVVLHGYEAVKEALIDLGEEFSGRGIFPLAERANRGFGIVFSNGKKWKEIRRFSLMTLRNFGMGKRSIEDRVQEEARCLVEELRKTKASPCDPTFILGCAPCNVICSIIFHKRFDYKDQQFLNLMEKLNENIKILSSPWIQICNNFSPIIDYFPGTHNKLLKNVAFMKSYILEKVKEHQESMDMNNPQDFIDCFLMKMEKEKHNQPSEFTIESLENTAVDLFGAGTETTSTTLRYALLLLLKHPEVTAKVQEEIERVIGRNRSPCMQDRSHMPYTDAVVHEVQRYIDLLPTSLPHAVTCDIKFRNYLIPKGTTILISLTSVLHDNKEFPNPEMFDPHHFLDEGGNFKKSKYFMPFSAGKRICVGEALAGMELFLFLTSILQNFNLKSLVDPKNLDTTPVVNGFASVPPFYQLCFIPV
Chain of Calcium and integrin-binding protein 1 (Homo sapiens) (Q99828 whole entry, looked up): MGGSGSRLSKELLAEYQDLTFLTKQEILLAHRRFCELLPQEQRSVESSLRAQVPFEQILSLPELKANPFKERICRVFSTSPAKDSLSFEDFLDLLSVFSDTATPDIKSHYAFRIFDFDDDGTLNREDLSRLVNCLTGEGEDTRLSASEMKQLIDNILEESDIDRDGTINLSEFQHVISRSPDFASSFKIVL

NC(=O)c1cccc(-c2cccc(OC(=O)NC3CCCCC3)c2)c1
parasite growth, % of DMSO control [1]: 81% | parasite growth, % of control (lower = inhibition) [2]: 37.9% | Potency [3]: 4.32 µM (active) | Potency [4]: 8.63 µM (active) | Potency [5]: 6.85 µM (active) | Potency [6]: inactive | Potency [7]: inactive

CC[C@H](NC(=O)[C@H](C)NC)C(=O)N1C[C@@H](O)C[C@H]1Cc1c(-c2[nH]c3cc(F)ccc3c2C[C@H]2C[C@H](O)CN2C(=O)[C@H](CC)NC(=O)[C@H](C)NC)[nH]c2cc(F)ccc12
Potency [3]: 6.85 µM (active) | Potency [4]: 3.85 µM (active) | Potency [5]: 7.69 µM (active) | Potency [7]: inactive

CC(C)c1ccc2c(c1)CCC1[C@](C)(C(=O)O)CCC[C@]21C (stereo partly drawn)
outcome [8]: inactive

CC1=C2C(=O)O[C@@H](c3ccoc3)[C@]2(C)CCC1
outcome [8]: inactive

CCN(CC)CCOCCOC(=O)C(CC)(CC)c1ccccc1
Potency [9]: inactive

Nc1nc(=O)n([C@H]2C[C@H](O)[C@@H](CO)O2)cc1F
Potency [9]: 0.0136 µM (active)

CCC(CC)CC1(C(=O)Nc2ccccc2SC(=O)C(C)C)CCCCC1
Potency [6]: inactive | activity change, negative = inhibition [10]: -15.2% | Potency [7]: inactive

CN(C(=O)CN1C(=O)COc2cc(Cl)c(Cl)cc21)[C@@H](CN1CCCC1)c1ccc(-c2cccc(C(N)=O)c2)cc1
Potency [11]: inactive | Potency [12]: inactive | Potency [13]: inactive | Potency [14]: 16.9 µM (active) | Potency [15]: 13.5 µM (active) | Potency [16]: 8.17 µM (active) | Potency [17]: 7.28 µM (active) | Potency [18]: inactive | Potency [19]: inactive | outcome [20]: inactive | Potency [21]: inactive | Potency [22]: inactive | Potency [23]: inactive | Potency [24]: inactive | Potency [25]: inactive

CC[C@@](C)(Nc1ccnc(-c2c[nH]c3ncccc23)n1)C(=O)NCC(F)(F)F
Potency [26]: inactive | Potency [6]: inactive | activity change, negative = inhibition [10]: -38.3% | Potency [9]: inactive | Potency [7]: inactive
